About 8,800 targets were measured; listed, in parts, are those with a hit and a random draw of the rest. About 0.5% of all pairs of compound and target were hits.
Assays:
Experiment in all cases: log2 fold change, soluble protein after heating vs DMSO (PISA); higher = thermal stabilisation; K562 lysate, 10 uM; active = over 0.2 and 3.5 SD of the protein, either way, in both replicates (recomputed)
vemurafenib = compound: CCCS(=O)(=O)Nc1ccc(F)c(C(=O)c2c[nH]c3ncc(-c4ccc(Cl)cc4)cc23)c1F [vemurafenib]
Summary of the method: (§1)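 K562 pellets were dounce-homogenised in PBS pH 7.4 with 1 mM MgCl2, and the crude extract at 1 mg/mL protein was treated with 10 μM compound for 30 min. Aliquots were heated for 3 min across 48°C-58°C, pooled, and brought to 0.5% NP-40 at 4°C; soluble protein was the supernatant after 21,000xg for 90 min. Soluble protein was quantified by TMTpro 16plex LC-MS/MS with channel sums equalised, and reported as log2 fold change in thermal stability against DMSO controls, with values from duplicates.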

[1] = compound: CCCS(=O)(=O)Nc1ccc(F)c(C(=O)c2c[nH]c3ncc(Cl)cc23)c1F
Summary of the method: as §1

barasertib = compound: CCN(CCCOc1ccc2c(Nc3cc(CC(=O)Nc4cccc(F)c4)[nH]n3)ncnc2c1)CCOP(=O)(O)O [barasertib]
Summary of the method: as §1

[2] = compound: CC[C@@H]1C(=O)N(C)c2cnc(Nc3ccc(C(=O)NC4CCN(C)CC4)cc3OC)nc2N1C1CCCC1
Summary of the method: as §1

volasertib = compound: CC[C@@H]1C(=O)N(C)c2cnc(Nc3ccc(C(=O)N[C@H]4CC[C@H](N5CCN(CC6CC6)CC5)CC4)cc3OC)nc2N1C(C)C [volasertib]
Summary of the method: as §1

[3] = compound: CCn1c(C(=O)N(C2CC2)C2CC2)cc2c3c(ncn3C)c(Nc3cc(C)n(C)n3)nc21
Summary of the method: as §1

[4] = compound: CCn1cc(-c2ccnc3[nH]c(-c4cccc(CN(C)C)c4)cc23)c(-c2ccc(NC(=O)N(C)C)cc2)n1
Summary of the method: as §1

[5] = compound: CN1CCC(CNc2ccc3ncc(-c4cccc(OC(F)(F)F)c4)n3n2)CC1
Summary of the method: as §1

saracatinib = compound: CN1CCN(CCOc2cc(OC3CCOCC3)c3c(Nc4c(Cl)ccc5c4OCO5)ncnc3c2)CC1 [saracatinib]
Summary of the method: as §1

sotrastaurin = compound: CN1CCN(c2nc(C3=C(c4c[nH]c5ccccc45)C(=O)NC3=O)c3ccccc3n2)CC1 [sotrastaurin]
Summary of the method: as §1

alvocidib = compound: CN1CC[C@H](c2c(O)cc(O)c3c(=O)cc(-c4ccccc4Cl)oc23)[C@H](O)C1 [alvocidib]
Summary of the method: as §1

Tubastatin A = compound: CN1CCc2c(c3ccccc3n2Cc2ccc(C(=O)NO)cc2)C1 [Tubastatin A]
Summary of the method: as §1

[6] = compound: CNC(=O)C1=CC=CC=C1NC2=NC(=NC=C2Cl)NC3=C(C=C(C=C3)N4CCOCC4)OC
Summary of the method: as §1

defactinib = compound: CNC(=O)c1ccc(Nc2ncc(C(F)(F)F)c(NCc3nccnc3N(C)S(C)(=O)=O)n2)cc1 [defactinib]
Summary of the method: as §1

[7] = compound: CNc1nc(-c2ccc3c(N)n[nH]c3c2)cc(N2C[C@@H](C(=O)NC3CCCCC3)CC[C@H]2C)n1
Summary of the method: as §1

encorafenib = compound: COC(=O)N[C@@H](C)CNc1nccc(-c2cn(C(C)C)nc2-c2cc(Cl)cc(NS(C)(=O)=O)c2F)n1 [encorafenib]
Summary of the method: as §1

[8] = compound: COC(=O)[C@H](CCSC)NC(=O)C1=C(C=C(C=C1)NC[C@H](CS)N)C2=CC=CC=C2
Summary of the method: as §1

alisertib = compound: COc1cc(Nc2ncc3c(n2)-c2ccc(Cl)cc2C(c2c(F)cccc2OC)=NC3)ccc1C(=O)O [alisertib]
Summary of the method: as §1

[9] = compound: COc1cc2nc(-c3cc(F)ccc3O)nc(N[C@@H]3CNC[C@H]3C(C)(C)O)c2cc1OC
Summary of the method: as §1

gefitinib = compound: COc1cc2ncnc(Nc3ccc(F)c(Cl)c3)c2cc1OCCCN1CCOCC1 [gefitinib]
Summary of the method: as §1

Measured: log2 fold change

PRMT8 (UniProt Q9NR22)
Chain of UniProt Q9NR22 (Q9NR22 whole entry, looked up): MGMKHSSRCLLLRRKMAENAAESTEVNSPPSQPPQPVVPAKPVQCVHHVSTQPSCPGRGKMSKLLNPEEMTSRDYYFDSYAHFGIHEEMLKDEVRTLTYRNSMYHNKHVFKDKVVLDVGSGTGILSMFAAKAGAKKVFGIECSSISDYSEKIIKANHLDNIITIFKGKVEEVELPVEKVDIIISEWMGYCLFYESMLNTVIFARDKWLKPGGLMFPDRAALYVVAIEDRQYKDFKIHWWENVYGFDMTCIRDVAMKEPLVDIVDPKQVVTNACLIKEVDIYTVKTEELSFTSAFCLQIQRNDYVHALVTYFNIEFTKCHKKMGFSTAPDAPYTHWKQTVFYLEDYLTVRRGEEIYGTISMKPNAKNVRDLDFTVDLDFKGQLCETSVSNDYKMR
active: [4] -0.285
inactive: vemurafenib 0.059 | [1] 0.021 | barasertib 0.007 | [2] -0.009 | volasertib -0.009 | [3] -0.005 | [5] 0.179 | saracatinib -0.018 | sotrastaurin 0.007 | alvocidib -0.11 | Tubastatin A -0.019 | [6] 0.001 | defactinib -0.103 | [7] -0.005 | encorafenib -0.002 | [8] 0.004 | alisertib -0.01 | [9] 0.016 | gefitinib 0.034

PREP (UniProt P48147)
Chain of UniProt P48147 (P48147 whole entry, looked up): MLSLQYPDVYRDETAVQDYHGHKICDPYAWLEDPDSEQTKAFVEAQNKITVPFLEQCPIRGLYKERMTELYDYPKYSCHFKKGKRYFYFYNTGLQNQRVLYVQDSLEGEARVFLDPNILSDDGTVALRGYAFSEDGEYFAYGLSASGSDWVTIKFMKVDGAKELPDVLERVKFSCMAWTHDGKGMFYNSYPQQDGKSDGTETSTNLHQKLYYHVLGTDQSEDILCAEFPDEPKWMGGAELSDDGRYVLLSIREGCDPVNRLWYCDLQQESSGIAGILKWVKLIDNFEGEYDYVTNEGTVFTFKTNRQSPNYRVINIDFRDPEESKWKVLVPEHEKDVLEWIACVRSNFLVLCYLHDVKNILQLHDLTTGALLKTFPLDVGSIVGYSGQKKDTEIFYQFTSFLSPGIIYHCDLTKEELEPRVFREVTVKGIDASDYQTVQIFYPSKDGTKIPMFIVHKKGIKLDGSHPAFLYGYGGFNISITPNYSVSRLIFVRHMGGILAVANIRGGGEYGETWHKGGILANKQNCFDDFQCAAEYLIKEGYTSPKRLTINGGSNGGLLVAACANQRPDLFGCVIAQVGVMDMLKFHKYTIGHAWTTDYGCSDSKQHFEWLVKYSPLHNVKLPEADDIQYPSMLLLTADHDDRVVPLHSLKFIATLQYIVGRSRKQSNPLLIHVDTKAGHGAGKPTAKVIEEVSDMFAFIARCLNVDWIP
active: [8] 0.361
inactive: vemurafenib 0.028 | [1] 0.011 | barasertib -0.003 | [2] -0.025 | volasertib -0.025 | [3] 0.023 | [4] 0.008 | [5] -0.013 | saracatinib 0.005 | sotrastaurin 0.001 | alvocidib 0.018 | Tubastatin A -0.021 | [6] 0.018 | defactinib 0.005 | [7] -0.019 | encorafenib -0.024 | alisertib -0.011 | [9] 0.013 | gefitinib -0.012

PHLDB1 (UniProt Q86UU1)
inactive: vemurafenib -0.071 | [1] 0.162 | barasertib 0.01 | [2] 0.033 | volasertib -0.044 | [3] 0.001 | [4] 0.095 | [5] -0.014 | saracatinib 0.005 | sotrastaurin -0.049 | alvocidib -0.067 | Tubastatin A -0.1 | [6] -0.031 | defactinib 0.023 | [7] 0.049 | encorafenib -0.041 | [8] -0.05 | alisertib 0.009 | [9] -0.037 | gefitinib 0.017

PRKCA (UniProt P17252)
inactive: vemurafenib 0.019 | [1] -0.016 | barasertib 0.051 | [2] -0.186 | volasertib -0.054 | [3] 0.004 | [4] 0.101 | [5] -0.207 | saracatinib -0.046 | alvocidib 0.034 | Tubastatin A -0.005 | [6] -0.027 | defactinib 0.032 | [7] -0.041 | encorafenib 0.048 | [8] -0.041 | alisertib -0.031 | [9] 0.133 | gefitinib -0.038
active: sotrastaurin 0.924

PTGS1 isoform 6 (UniProt P23219)
inactive: vemurafenib 0.058 | [1] 0.076 | barasertib 0.039 | [2] 0.005 | volasertib -0.022 | [3] -0.012 | [5] 0.134 | saracatinib -0.033 | sotrastaurin 0.065 | alvocidib -0.154 | Tubastatin A 0.023 | [6] -0.052 | defactinib -0.119 | [7] -0.057 | encorafenib -0.008 | [8] 0.027 | alisertib -0.051 | [9] 0.021 | gefitinib -0.011
active: [4] -0.279

PDS5A (UniProt Q29RF7)
inactive: vemurafenib 0.023 | [1] 0.031 | barasertib 0.064 | [2] -0.057 | volasertib -0.029 | [3] 0.054 | [4] -0.12 | [5] -0.019 | saracatinib 0.007 | sotrastaurin 0.026 | alvocidib 0.023 | Tubastatin A -0.21 | [6] 0.016 | defactinib 0.016 | [7] -0.054 | encorafenib 0.048 | [8] -0.003 | alisertib 0.014 | [9] 0 | gefitinib -0.005

PRKDC (UniProt P78527)
inactive: vemurafenib 0.132 | [1] 0.014 | barasertib -0.009 | [2] -0.058 | volasertib -0.062 | [3] 0.063 | [4] -0.12 | [5] 0.097 | saracatinib -0.007 | sotrastaurin 0.048 | alvocidib -0.06 | Tubastatin A -0.114 | [6] -0.002 | defactinib 0.033 | [7] -0.03 | encorafenib -0.022 | [8] -0.035 | alisertib 0.012 | [9] -0.003

PUS3 (UniProt Q9BZE2)
Chain of UniProt Q9BZE2 (Q9BZE2 whole entry, looked up): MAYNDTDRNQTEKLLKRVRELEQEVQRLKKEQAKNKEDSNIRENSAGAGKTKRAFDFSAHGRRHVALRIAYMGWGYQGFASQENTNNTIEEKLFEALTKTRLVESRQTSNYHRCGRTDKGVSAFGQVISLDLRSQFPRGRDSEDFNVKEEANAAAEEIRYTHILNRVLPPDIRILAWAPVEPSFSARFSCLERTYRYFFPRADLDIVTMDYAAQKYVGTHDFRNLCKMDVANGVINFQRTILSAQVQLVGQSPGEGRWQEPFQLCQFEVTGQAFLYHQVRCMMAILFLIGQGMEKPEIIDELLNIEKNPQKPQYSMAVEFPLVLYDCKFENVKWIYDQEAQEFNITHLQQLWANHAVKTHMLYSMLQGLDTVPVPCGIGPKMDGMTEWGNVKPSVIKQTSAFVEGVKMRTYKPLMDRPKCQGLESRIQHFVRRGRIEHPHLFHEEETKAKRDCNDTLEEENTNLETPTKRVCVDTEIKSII
inactive: vemurafenib 0.083 | [1] 0.036 | barasertib 0.074 | [2] -0.058 | volasertib -0.007 | [3] 0.071 | [4] 0.193 | [5] -0.195 | saracatinib 0.018 | sotrastaurin 0.052 | alvocidib 0.094 | Tubastatin A -0.181 | [6] 0.035 | defactinib -0.089 | [7] -0.117 | encorafenib 0.06 | [8] 0.04 | alisertib 0.01 | [9] -0.021 | gefitinib 0.041

PCBP2 (UniProt H3BRU6)
inactive: vemurafenib 0.13 | [1] -0.031 | barasertib -0.115 | [2] 0.085 | volasertib 0.036 | [3] -0.082 | [4] -0.041 | [5] 0.047 | saracatinib 0.1 | sotrastaurin 0.179 | alvocidib 0.033 | Tubastatin A -0.116 | [6] 0.082 | defactinib 0.061 | [7] 0.018 | encorafenib 0.04 | [8] 0.017 | alisertib -0.023 | [9] 0.072 | gefitinib -0.145

PIP4K2A (UniProt P48426)
Chain of UniProt P48426 (P48426 whole entry, looked up): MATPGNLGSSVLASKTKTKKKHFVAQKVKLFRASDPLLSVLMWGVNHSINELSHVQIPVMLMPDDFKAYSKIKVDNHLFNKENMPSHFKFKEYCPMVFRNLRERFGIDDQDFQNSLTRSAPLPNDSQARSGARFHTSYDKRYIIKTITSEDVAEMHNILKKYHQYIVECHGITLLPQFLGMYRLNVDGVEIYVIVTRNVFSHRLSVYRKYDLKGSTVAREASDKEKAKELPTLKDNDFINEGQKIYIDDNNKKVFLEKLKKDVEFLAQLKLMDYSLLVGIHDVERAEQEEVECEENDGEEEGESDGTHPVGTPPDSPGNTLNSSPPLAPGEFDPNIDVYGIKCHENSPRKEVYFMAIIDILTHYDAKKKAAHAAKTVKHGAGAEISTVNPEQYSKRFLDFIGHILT
inactive: vemurafenib 0 | [1] -0.009 | barasertib -0.051 | volasertib 0.087 | [3] 0.073 | [4] -0.035 | [5] 0.155 | saracatinib 0.036 | sotrastaurin 0.02 | Tubastatin A -0.048 | [6] 0.006 | defactinib 0.065 | [7] -0.035 | encorafenib 0.141 | [8] -0.071 | alisertib 0.01 | [9] 0.005 | gefitinib 0.037
active: [2] 0.31 | alvocidib 0.279

PIK3R1 (UniProt P27986)
Chain of UniProt P27986 (P27986 whole entry, looked up): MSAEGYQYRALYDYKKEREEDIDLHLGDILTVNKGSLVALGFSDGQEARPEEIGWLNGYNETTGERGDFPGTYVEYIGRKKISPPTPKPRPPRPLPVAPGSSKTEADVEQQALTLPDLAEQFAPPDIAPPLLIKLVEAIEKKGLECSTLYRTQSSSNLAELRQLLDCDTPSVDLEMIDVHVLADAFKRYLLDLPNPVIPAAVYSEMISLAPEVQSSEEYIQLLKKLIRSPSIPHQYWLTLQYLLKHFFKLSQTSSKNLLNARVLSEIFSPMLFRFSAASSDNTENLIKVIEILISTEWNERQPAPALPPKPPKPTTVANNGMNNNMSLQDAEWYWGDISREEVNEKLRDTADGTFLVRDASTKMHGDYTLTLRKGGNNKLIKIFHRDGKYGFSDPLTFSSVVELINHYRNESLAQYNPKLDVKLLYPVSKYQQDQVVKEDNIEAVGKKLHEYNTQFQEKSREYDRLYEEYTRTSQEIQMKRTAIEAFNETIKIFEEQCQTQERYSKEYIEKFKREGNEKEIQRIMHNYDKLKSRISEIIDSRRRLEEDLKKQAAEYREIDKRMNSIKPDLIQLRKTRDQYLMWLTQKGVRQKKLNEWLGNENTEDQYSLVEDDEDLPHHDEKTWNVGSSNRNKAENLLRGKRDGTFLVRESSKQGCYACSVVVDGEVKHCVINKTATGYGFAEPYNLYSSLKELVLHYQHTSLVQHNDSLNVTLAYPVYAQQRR
inactive: vemurafenib 0.011 | [1] -0.01 | barasertib -0.005 | [2] 0.172 | volasertib 0.016 | [3] 0.023 | [4] -0.037 | saracatinib 0.025 | sotrastaurin 0.056 | alvocidib 0.032 | Tubastatin A -0.037 | [6] 0.075 | defactinib -0.066 | [7] -0.039 | encorafenib -0.025 | [8] -0.111 | alisertib 0.078 | [9] 0.023 | gefitinib -0.045
active: [5] 0.365

POMP (UniProt Q9Y244)
Chain of UniProt Q9Y244 (Q9Y244 whole entry, looked up): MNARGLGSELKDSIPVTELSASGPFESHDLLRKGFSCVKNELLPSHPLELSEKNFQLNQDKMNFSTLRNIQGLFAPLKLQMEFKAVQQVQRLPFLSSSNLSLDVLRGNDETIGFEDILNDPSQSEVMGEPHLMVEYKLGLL
inactive: vemurafenib -0.022 | [1] 0.001 | barasertib -0.034 | [2] 0.039 | volasertib -0.007 | [3] -0.028 | [4] 0.065 | [5] -0.061 | saracatinib 0.056 | sotrastaurin -0.064 | alvocidib 0.072 | Tubastatin A -0.061 | [6] 0.035 | defactinib 0.024 | [7] -0.03 | encorafenib 0.074 | [8] -0.002 | alisertib -0.013 | [9] -0.033 | gefitinib -0.093

PHKB isoform 3 (UniProt Q93100)
inactive: vemurafenib -0.043 | [1] -0.007 | barasertib 0.04 | [2] 0.022 | volasertib -0.034 | [3] 0.009 | [4] -0.146 | [5] 0.138 | saracatinib 0.019 | sotrastaurin -0.014 | alvocidib 0.04 | Tubastatin A -0.099 | [6] 0.223 | defactinib -0.006 | [7] -0.018 | encorafenib -0.019 | [8] 0.015 | alisertib 0.006 | [9] 0.107 | gefitinib 0.03

PCIF1 (UniProt Q9H4Z3)
Chain of UniProt Q9H4Z3 (Q9H4Z3 whole entry, looked up): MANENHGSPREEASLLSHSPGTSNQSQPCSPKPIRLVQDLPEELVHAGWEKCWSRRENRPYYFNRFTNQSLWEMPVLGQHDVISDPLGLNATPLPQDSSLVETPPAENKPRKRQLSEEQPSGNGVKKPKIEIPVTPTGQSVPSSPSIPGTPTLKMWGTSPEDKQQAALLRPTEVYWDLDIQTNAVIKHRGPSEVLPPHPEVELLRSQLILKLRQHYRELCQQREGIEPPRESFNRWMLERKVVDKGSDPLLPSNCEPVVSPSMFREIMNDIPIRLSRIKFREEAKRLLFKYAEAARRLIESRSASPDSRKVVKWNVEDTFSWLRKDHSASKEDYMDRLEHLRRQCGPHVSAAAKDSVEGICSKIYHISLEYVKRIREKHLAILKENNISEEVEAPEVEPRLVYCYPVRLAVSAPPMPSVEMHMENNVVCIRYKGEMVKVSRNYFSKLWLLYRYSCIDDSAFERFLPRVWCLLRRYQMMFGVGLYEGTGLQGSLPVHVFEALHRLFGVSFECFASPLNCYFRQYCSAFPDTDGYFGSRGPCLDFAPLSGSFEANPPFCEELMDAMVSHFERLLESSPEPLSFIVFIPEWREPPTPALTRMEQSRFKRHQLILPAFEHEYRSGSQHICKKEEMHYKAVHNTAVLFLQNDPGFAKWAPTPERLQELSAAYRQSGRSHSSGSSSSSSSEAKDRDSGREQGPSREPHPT
inactive: vemurafenib 0.03 | [1] -0.012 | barasertib 0.088 | [2] 0.023 | volasertib 0.005 | [3] 0.029 | [4] -0.223 | [5] 0.011 | saracatinib -0.001 | sotrastaurin -0.036 | alvocidib 0.038 | Tubastatin A 0.006 | [6] -0.024 | defactinib 0.051 | [7] 0.02 | encorafenib 0.017 | [8] 0.02 | alisertib 0.04 | [9] 0.01 | gefitinib -0.051

PLEKHO2 (UniProt Q8TD55)
Chain of UniProt Q8TD55 (Q8TD55 whole entry, looked up): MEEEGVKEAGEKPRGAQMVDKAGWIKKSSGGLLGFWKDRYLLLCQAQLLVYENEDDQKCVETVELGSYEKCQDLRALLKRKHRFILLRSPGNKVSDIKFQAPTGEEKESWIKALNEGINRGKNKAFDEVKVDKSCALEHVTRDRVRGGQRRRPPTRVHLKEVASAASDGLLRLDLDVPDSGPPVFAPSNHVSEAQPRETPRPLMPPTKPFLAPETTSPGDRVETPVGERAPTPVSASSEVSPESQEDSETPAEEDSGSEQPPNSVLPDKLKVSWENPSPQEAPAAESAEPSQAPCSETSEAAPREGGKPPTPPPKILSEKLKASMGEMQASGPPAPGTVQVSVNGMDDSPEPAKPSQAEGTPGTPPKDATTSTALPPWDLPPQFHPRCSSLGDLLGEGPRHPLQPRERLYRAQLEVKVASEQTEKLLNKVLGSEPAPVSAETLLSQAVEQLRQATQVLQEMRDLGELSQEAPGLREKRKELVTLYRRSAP
inactive: vemurafenib 0.034 | [1] 0.247 | barasertib 0.161 | [2] 0.068 | volasertib 0.151 | [3] 0.126 | [4] 0.136 | [5] 0.016 | saracatinib 0.278 | sotrastaurin -0.054 | alvocidib -0.067 | Tubastatin A -0.228 | [6] 0.281 | defactinib -0.001 | [7] -0.106 | encorafenib 0.007 | [8] 0.054 | alisertib -0.004 | [9] 0 | gefitinib 0.043

QKI (UniProt Q96PU8)
inactive: vemurafenib -0.006 | [1] 0.024 | barasertib -0.027 | [2] 0.087 | volasertib -0.021 | [3] 0.001 | [4] -0.196 | [5] 0.107 | saracatinib 0.047 | sotrastaurin 0 | alvocidib -0.058 | Tubastatin A -0.005 | [6] 0.024 | defactinib 0.029 | [7] -0.02 | encorafenib 0.045 | [8] -0.206 | alisertib 0.069 | [9] 0.009 | gefitinib 0.021

— the supplement of paper PMC10849652
